“And” between values parts separate entries of the source, which are not always exact repeats. Equal entries are not always repeated. The campaign covered roughly 77,000 compounds. About 4,600 (6%) were called active. Another 1% or so got no clear call; they are omitted.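 The calls were made as follows: active = mean inhibition above about 93%, with at least 55% of replicates each passing it (limit read from the data, passing the limit was not always enough); inconclusive = only one of those two conditions holds; inactive = neither condition holds.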 What follows is part of a selection rich in actives, with near analogues and random picks from the rest. Where a structure was tested more than once in an assay, its records may differ in their call.
Experiment: T. cruzi intracellular proliferation inhibitors, primary screen, cell-based, beta-gal Tulahuen parasites, NIH3T3 host, luminescence (AID 624255)
Details: T. cruzi beta-gal in NIH3T3, GalScreen luminescence, 90 h; at 8.34 µM; stronger effect = higher value

Row | Structure (SMILES) | inhibition
1 | CN(C)C(=O)c1ccc(-c2ccc([C@@H]3[C@H](CO)N4CCCCN(S(C)(=O)=O)C[C@@H]34)cc2)cc1 | 103% (active)
2 | C[C@H](CO)N1C[C@H](C)[C@H](CN(C)C(=O)Nc2cccc3ccccc23)Oc2ncc(C#Cc3ccccc3)cc2C1=O | 122% (active)
3 | C[C@@H]1CN([C@@H](C)CO)C(=O)c2cc(C#CCN(C)C)cnc2O[C@H]1CN(C)S(=O)(=O)c1cn(C)cn1 | -8.13% (inactive)
4 | COc1cccc(S(=O)(=O)N2CCCCN3[C@H](C2)[C@H](c2ccc(C#CC(C)C)cc2)[C@@H]3CO)c1 | 118% (active)
5 | Cc1ccc(S(=O)(=O)N(C)C[C@@H]2Oc3c(NC(=O)c4nc5ccccc5s4)cccc3C(=O)N([C@H](C)CO)C[C@@H]2C)cc1 | 110% (active)
6 | C[C@@H]1CCCCO[C@@H](CN(C)Cc2ccc(C(=O)O)cc2)[C@H](C)CN([C@@H](C)CO)C(=O)c2cc(NC(=O)C3CCCCC3)ccc2O1 | -8.6% (inactive)
7 | N#C[C@@H]1[C@H](c2ccc(C#Cc3cccc(F)c3)cc2)[C@@H](CO)N1C(=O)C1CCCC1 | 97.3% (active)
8 | O=C(C[C@H]1C[C@H]2c3cc(NC(=O)Cc4ccncc4)ccc3O[C@H]2[C@@H](CO)O1)NCc1cccc(F)c1 | -15.1% (inactive)
9 | CCCNC(=O)[C@H]1[C@H](CO)[C@H]2Cn3c(ccc(C4=CCCC4)c3=O)[C@H]2N1C(=O)CC1CC1 | -12.5% (inactive)
10 | CO[C@H]1CN(C)C(=O)c2ccc(NS(C)(=O)=O)cc2OC[C@@H](C)N(C(=O)c2ccc3c(c2)OCO3)C[C@@H]1C | 22.5% (inactive)
11 | CCCN(C)C[C@@H]1Oc2cc(C#Cc3ccc(F)cc3)ccc2S(=O)(=O)N([C@H](C)CO)C[C@H]1C | 100% (active)
12 | CCCN1C[C@@H](C)[C@@H](OC)CN(C)C(=O)c2ccc(NC(=O)Nc3cccc(F)c3)cc2OC[C@@H]1C | 9.75% (inactive)
13 | CC(=O)N1[C@@H](CO)[C@H](c2ccccc2)[C@@H]1CN(C(=O)c1ccccc1)C(C)C | 26.7% (inactive)
14 | O=C(NC1CCC1)[C@H]1[C@H](CO)[C@H]2Cn3c(ccc(C4=CCCCC4)c3=O)[C@@H]1N2CC1CC1 | -4.56% (inactive)
15 | Cc1ccc(S(=O)(=O)Nc2ccc3c(c2)C(=O)N([C@@H](C)CO)C[C@@H](C)[C@H](CN(C)C(=O)NC(C)C)OCCCC[C@H](C)O3)cc1 | 46% (inactive)
16 | C[C@@H]1CCCCO[C@H](CN(C)S(=O)(=O)c2cn(C)cn2)[C@H](C)CN([C@@H](C)CO)C(=O)c2cc(NC(=O)Nc3ccc(C(F)(F)F)cc3)ccc2O1 | 29.7% (inactive)
17 | COc1cccc(-c2ccc3n(c2=O)C[C@@H]2[C@@H](CO)[C@H](C(=O)NCC4CC4)N(C(=O)NC(C)C)[C@H]32)c1 | -3.92% (inactive)
18 | CC(C)CC#Cc1cnc2c(c1)C(=O)N([C@H](C)CO)C[C@H](C)[C@H](CN(C)CC1CCOCC1)O2 | 60.8% (inactive)
19 | CC(C)c1cn(CC[C@@H]2CC[C@@H](NC(=O)C3CC3)[C@H](CO)O2)nn1 | 10.2% (inactive)

Row | Structure (SMILES) | inhibition
20 | COc1cccc(S(=O)(=O)N[C@H]2CC[C@@H](CC(=O)NCc3ccc(F)cc3)O[C@@H]2CO)c1 | 47.6% (inactive)
21 | Cc1ccc(S(=O)(=O)N2C[C@@H](O)COC[C@@H]3O[C@H](CC(=O)NCc4ccc(Cl)c(Cl)c4)CC[C@H]32)cc1 | 97.5% (active)
22 | C[C@H](O)C#Cc1ccc2c(c1)O[C@H](CN(C)Cc1cccnc1)[C@@H](C)CN([C@H](C)CO)S2(=O)=O | 34.8% (inactive)
23 | COc1ccc(NC(=O)Nc2ccc3c(c2)C(=O)N([C@@H](C)CO)C[C@H](C)[C@H](CN(C)C(=O)Nc2ccccc2)OCCCC[C@@H](C)O3)cc1 | 54% (inactive)
24 | CCCNC(=O)N(C)C[C@@H]1Oc2ncc(C#Cc3ccccc3F)cc2C(=O)N([C@@H](C)CO)C[C@H]1C | 116% (active)
25 | COc1cccc(S(=O)(=O)N(C)C[C@H]2Oc3cc(C#CCN(C)C)ccc3S(=O)(=O)N([C@H](C)CO)C[C@H]2C)c1 | 75.2% (inactive)
26 | C[C@@H]1CN([C@H](C)CO)C(=O)c2cc(NC(=O)Nc3cccc4ccccc34)ccc2O[C@H]1CN(C)C(=O)Nc1ccccc1 | 45.7% (inactive)
27 | CC(=O)N(C)C[C@H]1Oc2ncc(C#Cc3ccccn3)cc2C(=O)N([C@H](C)CO)C[C@@H]1C | 57.3% (inactive)
28 | COc1ccc(NC(=O)Nc2ccc3c(c2)C(=O)N([C@@H](C)CO)C[C@@H](C)[C@H](CN(C)C(=O)NC(C)C)OCCCC[C@H](C)O3)cc1 | 19.2% (inactive)
29 | Cc1ccc(S(=O)(=O)N[C@@H]2CC[C@H](CCNC(=O)C3CCOCC3)O[C@@H]2CO)cc1 | 2.56% (inactive)
30 | O=C(C[C@@H]1C[C@H]2c3cc(NC(=O)Nc4ccccc4)ccc3O[C@H]2[C@@H](CO)O1)NCc1cccnc1 | -4.79% (inactive)
31 | O=C(C[C@H]1CC[C@H](NC(=O)c2ccc3c(c2)OCO3)[C@H](CO)O1)NCc1ccc(Oc2ccccc2)cc1 | -47.4% (inactive)
32 | C[C@H](CO)N1C[C@H](C)[C@H](CN(C)C(=O)C2CCCCC2)Oc2ncc(C#Cc3cccc(F)c3)cc2C1=O | 120% (active)
33 | Cc1ccc(S(=O)(=O)N2C[C@H](O)COC[C@H]3O[C@H](CC(=O)N[C@H]4CCN(Cc5ccccc5)C4)CC[C@@H]32)cc1 | -33.7% (inactive)
34 | O=C(Nc1ccc(F)cc1)N1CCCCN2[C@H](CO)[C@H](c3ccc(-c4ccncc4)cc3)[C@@H]2C1 | 67.2% (inactive)
35 | N#C[C@H]1[C@@H](c2ccc(C3=CCCCC3)cc2)[C@@H](CO)N1C(=O)Cc1ccncc1 | 57.5% (inactive)
36 | C[C@@H]1CN([C@H](C)CO)C(=O)c2cccc(NC(=O)c3nc4ccccc4s3)c2O[C@H]1CN(C)S(=O)(=O)c1ccc(Cl)cc1 | 55.8% (inactive)
37 | CCC(=O)Nc1ccc2c(c1)OC[C@H](C)N(Cc1ccccc1OC)C[C@@H](C)[C@@H](OC)CN(C)C2=O | 32.5% (inactive)
38 | C[C@H](CO)N1C[C@H](C)[C@H](CN(C)S(=O)(=O)c2ccc(F)cc2)OCCCC[C@H](C)Oc2ccc(NS(=O)(=O)c3ccc(Cl)cc3)cc2C1=O | 97.6% (active)

Row | Structure (SMILES) | inhibition
39 | COc1ccc(NC(=O)N(C)C[C@@H]2Oc3c(NC(=O)NC4CCCCC4)cccc3C(=O)N([C@@H](C)CO)C[C@@H]2C)cc1 | 99.3% (active)
40 | C[C@@H]1CN([C@H](C)CO)S(=O)(=O)c2ccc(C#C[C@@H](C)O)cc2O[C@@H]1CN(C)Cc1ccc(-c2ccccc2)cc1 | 73.7% (inactive) and 125% (active)
41 | O=C(C[C@H]1CC[C@H]2[C@@H](COC[C@@H](O)CN2S(=O)(=O)c2cccc(Cl)c2)O1)NC1CCCC1 | -59.2% (inactive)
42 | CN(C)C(=O)c1cccc(-c2ccc3c(c2)[C@H]2[C@H](CCN2C(=O)Cc2ccccc2)[C@H](CO)N3)c1 | 80.1% (inactive)
43 | C[C@H]1CN([C@@H](C)CO)C(=O)c2ccccc2-c2ccccc2CO[C@@H]1CN(C)S(=O)(=O)c1ccc(C(F)(F)F)cc1 | 105% (active)
44 | C[C@H]1CCCCO[C@H](CN(C)CC2CC2)[C@@H](C)CN([C@@H](C)CO)C(=O)c2cc(NS(C)(=O)=O)ccc2O1 | 4.98% (inactive)
45 | CN1c2ccc(C#Cc3cccnc3)cc2[C@@H]2[C@@H](CCN2S(=O)(=O)c2ccccc2)[C@H]1CO | 89.6% (inactive)
46 | O=C(C[C@@H]1C[C@H]2c3cc(NC(=O)CC4CC4)ccc3O[C@H]2[C@@H](CO)O1)NCc1ccc2c(c1)OCO2 | 30.3% (inactive)
47 | CNC[C@H]1OCCCC[C@@H](C)Oc2ccc(NC(=O)Nc3ccc(C(F)(F)F)cc3)cc2C(=O)N([C@H](C)CO)C[C@H]1C | 69.3% (inactive)
48 | Cc1noc(C)c1S(=O)(=O)Nc1ccc2c(c1)C(=O)N([C@@H](C)CO)C[C@@H](C)[C@@H](CN(C)S(=O)(=O)c1ccccc1)OCCCC[C@H](C)O2 | -37.4% (inactive)
49 | OC[C@@H]1[C@@H](c2ccc(-c3ccccc3F)cc2)[C@@H]2CN(Cc3cncnc3)CCCCN12 | 74.2% (inactive)
50 | C[C@@H]1CCCCO[C@@H](CN(C)C(=O)Nc2ccc(C(F)(F)F)cc2)[C@H](C)CN([C@H](C)CO)C(=O)c2cc(NC(=O)C3CCCCC3)ccc2O1 | 82.6% (inactive)
51 | O=C(NC[C@@H]1[C@H](c2ccccc2)[C@H](CO)N1CC1CCCC1)c1cccnc1 | 15.8% (inactive)
52 | CC(C)CC#Cc1ccc2c(c1)O[C@@H](CN(C)C(=O)Nc1ccccc1F)[C@@H](C)CN([C@@H](C)CO)S2(=O)=O | 83.3% (inactive)
53 | O=S(=O)(N[C@@H]1CC[C@H](CCn2cc(-c3ccccc3F)nn2)O[C@H]1CO)c1ccc(F)cc1 | 41.8% (inactive)
54 | COCC(=O)Nc1ccc2c(c1)[C@H]1C[C@H](CC(=O)NCc3ccc(OC)cc3)O[C@@H](CO)[C@H]1O2 | 4.09% (inactive)
55 | CN1CCN(C(=O)C[C@H]2C[C@@H]3c4cc(NC(=O)Nc5ccc(C(F)(F)F)cc5)ccc4O[C@@H]3[C@H](CO)O2)CC1 | -59.1% (inactive)
56 | O=C(C[C@@H]1CC[C@@H](NS(=O)(=O)c2ccccc2)[C@H](CO)O1)NCc1ccc(Cl)c(Cl)c1 | -48.5% (inactive)
57 | C[C@@H]1CCCCO[C@H](CN(C)C(=O)NC2CCCCC2)[C@H](C)CN([C@@H](C)CO)C(=O)c2cc(NC(=O)Nc3ccc(F)cc3)ccc2O1 | 93.1% (inactive)
